These results are taken from PubChem BioAssay (NCATS).

Values joined by “and” are separate entries in the source; they are usually repeats but may differ in a detail not shown here. Equal values may be shown once. Records with an inconclusive call do not appear. Values without a mark were called inactive. Active and inactive are the calls of the source. The call rests on the fitted dose curve; in most records, active means well fitted curve in the direction sought with a large enough effect; inconclusive means small, poorly fitted or top-dose-only effect, or another doubt; inactive means no such curve, though single readings can be large; an effect the other way counts as inactive or inconclusive. Peptide text beside a SMILES is read from it. * marks the point of attachment. PhAc = O=C(Cc1ccccc1)*

The target of assay [1] is Cellular tumor antigen p53 (Homo sapiens) (UniProt P04637). In words: Primary qHTS for small molecule compounds that upregulate eGFP-tagged delta133p53alpha (in N-terminal) cells. (AID 2060322). Further: nearly all actives have a fitted effect of over 75% in size. Further: potency means the concentration at half of the fitted maximal effect.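 On activation: cells pre-induced with doxycycline then dosed without doxycycline; series mostly up to about 56 µM; 0% = DMSO vehicle and 100% = reference activator.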 Conditions: NCI-H358 eGFP-delta133p53alpha fluorescence, 24 h; activation: active compounds read high. In outline: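 NCI-H358 cells pre-induced 24 h with 10 ng/ml doxycycline for eGFP-delta133p53alpha, plated dox-free and exposed 24 h at 37C to titrated compounds. Fixed, Hoechst-stained; gated GFP peak intensity by laser scanning cytometry, normalized to DMSO (0%) and 57.5 uM 5-azacytidine (100%).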
Cellular tumor antigen p53 (Homo sapiens), sequence (P04637 whole entry, looked up): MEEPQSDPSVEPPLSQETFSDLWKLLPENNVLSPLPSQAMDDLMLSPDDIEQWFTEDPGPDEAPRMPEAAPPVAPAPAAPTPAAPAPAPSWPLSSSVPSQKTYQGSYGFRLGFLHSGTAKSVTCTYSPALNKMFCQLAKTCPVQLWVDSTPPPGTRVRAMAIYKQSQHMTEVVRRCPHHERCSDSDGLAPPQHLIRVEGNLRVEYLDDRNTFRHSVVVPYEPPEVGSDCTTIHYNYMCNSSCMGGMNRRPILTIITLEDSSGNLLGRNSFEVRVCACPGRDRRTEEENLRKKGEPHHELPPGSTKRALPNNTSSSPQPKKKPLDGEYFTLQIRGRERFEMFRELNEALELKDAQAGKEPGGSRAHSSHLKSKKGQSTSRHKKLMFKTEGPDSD

Assay [2] addresses Aldehyde dehydrogenase, mitochondrial (Homo sapiens) (UniProt P05091). In words: qHTS for Inhibitors of the Aldehyde Dehydrogenase Family (ALDH2) Primary screen (AID 2061308;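 further: plate controls were vehicle for no effect and reference inhibitor for full effect; nearly all actives have a fitted effect of over 55% in size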). (In qHTS, concentration-response curves come from the screen itself.)
Assay [3] concerns the target Retinaldehyde dehydrogenase 3 (Homo sapiens) (UniProt P47895). Put plainly: qHTS for Inhibitors of the Aldehyde Dehydrogenase Family (ALDH1A3) Validation screen (AID 2061312). Further: nearly all actives have a fitted effect of over 45% in size. Further: potency means the concentration at half of the fitted maximal effect.
Assay [4] shares this target. Put plainly: qHTS for Inhibitors of the Aldehyde Dehydrogenase Family (ALDH1A3) Primary screen (AID 2061315).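 Further: plate controls were DMSO vehicle for no effect and reference inhibitor for full effect.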

As for `COc1cc2c(Nc3cc(F)c(Cl)c(Cl)c3)ncnc2cc1OCC1CCCN(C)CCC1`, the Potency in assay [1] was 23.9 µM (active). The Potency entry in assay [2], in assay [3] and in assay [4] was “inactive” throughout.

As to `CCCSc1nc(NC2CC2c2ccc(F)c(F)c2)c2nnn(C3CC(OCCO)C(O)C3O)c2n1` (configuration not stated), the activation in assay [1] is 16.7%. The Potency entry in assay [2] and in assay [4] was “inactive” each time. Further, the Potency in assay [3] is 31.6 µM (active).

Take `O=C(O)c1cc(N(Cc2ccc(C3CCCCC3)cc2)C(=O)c2ccc(Oc3ccccc3)cc2)ccc1O`: the activation in assay [1] is -2.86%. Besides, the Potency result in assay [2], in assay [3] and in assay [4] was “inactive” in each case.

As to `C=C[C@]1(C)C[C@@H](OC(=O)CSC2C[C@H]3CC[C@@H](C2)N3C)[C@]2(C)[C@H](C)CC[C@]3(CCC(=O)[C@H]32)[C@@H](C)[C@@H]1O` (some centres not stated), the activation in assay [1] is 0.477%. The Potency entry in assay [2], in assay [3] and in assay [4] was “inactive” throughout.

`CS(=O)(=O)c1ccccc1N1CCN(c2nc3c(c(=O)[nH]2)CSCC3)CC1`: the activation in assay [1] was 11.5%. Moreover, the Potency result in assay [2], in assay [3] and in assay [4] was “inactive” in each case.

Take `CNC(=O)c1ccc2c(c1)CCO[C@H]2CCN1CCN(c2ccc(OC)cc2)CC1`: in assay [1], the activation is -25.3%. Further, the Potency entry in assay [2], in assay [3] and in assay [4] was “inactive” each time.

As for `COc1cccc(C(=O)NCCNc2nc3cc(C)cc(C)c3cc2C#N)c1`, the activation in assay [1] was -1.91%. The Potency entry in assay [2], in assay [3] and in assay [4] was “inactive” each time.

For `CCOC(=O)CNC(=O)[C@@H]1CCCN1C(=O)Cc1ccccc1` (PhAc-Pro-Gly-OEt), in assay [1], the activation is 13.8%. For the same compound, the Potency result in assay [2], in assay [3] and in assay [4] was “inactive” throughout.

As to `CCOc1nc2c(N)ncnc2n1CC`, in assay [1], the activation is -10%. The Potency entry in assay [2], in assay [3] and in assay [4] was “inactive” throughout.

For the compound `Cc1ccc(C2(C(=O)N3CCC(n4nc(-c5ccccc5)oc4=O)CC3)CC2)cc1`, the activation in assay [1] was -1.91%. Further, the Potency result in assay [2], in assay [3] and in assay [4] was “inactive” each time.

For the compound `CC(C)(O)c1ccccc1CC[C@@H](SCC1(CC(=O)O)CC1)c1cccc(/C=C/c2ccc3ccc(Cl)cc3n2)c1`, the activation in assay [1] is -15.3% and -1.91%. Further, the Potency result in assay [2], in assay [3] and in assay [4] was “inactive” each time.

Consider `CN(CCc1ccc(Nc2ncc(-c3cccnc3)s2)cc1)Cc1ccccc1`, for which the activation in assay [1] was -8.59%. The Potency entry in assay [2], in assay [3] and in assay [4] was “inactive” in each case.

On to `C[C@@H]1O[C@@H](O[C@H]2[C@H](Oc3cc(O)c(C(=O)CCc4ccc(O)cc4)c(O)c3)O[C@H](CO)[C@@H](O)[C@@H]2O)[C@H](O)[C@H](O)[C@H]1O`, for which the activation in assay [1] was -10.5%. The Potency result in assay [2], in assay [3] and in assay [4] was “inactive” each time.

As for `CCOC(=O)CCC(=O)O[C@H]1[C@H](O[C@@H]2[C@@H](C)[C@H](O[C@H]3C[C@@](C)(OC)[C@@H](O)[C@H](C)O3)[C@@H](C)C(=O)O[C@H](CC)[C@@](C)(O)[C@H](O)[C@@H](C)C(=O)[C@H](C)CC2(C)O)O[C@H](C)C[C@@H]1N(C)C` (some centres not stated), the activation in assay [1] was 9.55%. The Potency result in assay [2], in assay [3] and in assay [4] was “inactive” throughout.

Take `CCCCOc1cc(C(=O)OCCN(CC)CC)ccc1N`: in assay [1], the activation was -2.82% and 0%. The Potency entry in assay [2], in assay [3] and in assay [4] was “inactive” in each case.

`OC1(c2ccc(Cl)c(C(F)(F)F)c2)CCN(CCCC(c2ccc(F)cc2)c2ccc(F)cc2)CC1`: the activation in assay [1] was 13%. The Potency result in assay [2], in assay [3] and in assay [4] was “inactive” in each case.

Regarding `O=C(NCCCN1CCC2(CC1)OCc1ccccc12)[C@H]1CCCN1Cc1ccccc1`, the activation in assay [1] is 0.477%. In addition, the Potency result in assay [2], in assay [3] and in assay [4] was “inactive” throughout.

On to `CC(C)c1nc(-c2ccc(NC(=O)Nc3cccc(C(F)(F)F)c3)c3ccccc23)c2c(N)nccn12`, for which the Potency in assay [1] is 26.9 µM (active). The Potency entry in assay [2], in assay [3] and in assay [4] was “inactive” in each case.

Regarding `CC(C)C(CO)Nc1nc(Nc2cc(N)cc(Cl)c2)c2ncn(C(C)C)c2n1` (configuration not stated), in assay [1], the Potency is 30.1 µM (active). For the same compound, the Potency entry in assay [2], in assay [3] and in assay [4] was “inactive” throughout.

For the compound `COc1ccc(C#Cc2ccc(C(=O)N3CCC[C@@H](CO)C3)cc2)cc1`, the activation in assay [1] is -13.8%. Also, the Potency entry in assay [2], in assay [3] and in assay [4] was “inactive” in each case.

Regarding `COc1ccccc1Oc1ccc(N(Cc2cccnc2)S(=O)(=O)CC(F)(F)F)cc1`, the activation in assay [1] is -6.21%. Moreover, the Potency entry in assay [2], in assay [3] and in assay [4] was “inactive” throughout.

Consider `O=C(COc1ccc(Cl)cc1)NC1CCC(NC(=O)COc2ccc(Cl)cc2)CC1` (configuration not stated), for which the activation in assay [1] is -5.25%. For the same compound, the Potency entry in assay [2], in assay [3] and in assay [4] was “inactive” throughout.

With `O=C(NCCN1CCC(n2c(=O)[nH]c3ccccc32)CC1)c1ccc2ccccc2c1`, the activation in assay [1] is -1.43%. In addition, the Potency entry in assay [2], in assay [3] and in assay [4] was “inactive” in each case.

Regarding `OCC(Cc1ccccc1)Nc1nc(Oc2ccc3c(c2)CCC3)nc2c1ncn2Cc1ccc(-c2ccccc2)cc1` (configuration not stated), the activation in assay [1] is 6.21%. Besides, the Potency result in assay [2], in assay [3] and in assay [4] was “inactive” each time.

As for `O=C1COc2nccc(-c3ccccc3F)c2CN1Cc1cc(C(F)(F)F)cc(C(F)(F)F)c1`, the activation in assay [1] is -4.77%. Besides, the Potency result in assay [2], in assay [3] and in assay [4] was “inactive” in each case.

With `COC(=O)c1sccc1S(=O)(=O)Nc1ccc(Nc2ccccc2)cc1OC`, the activation in assay [1] was -5.73%. Further, the Potency entry in assay [2], in assay [3] and in assay [4] was “inactive” each time.

In the case of `CC(C)n1c(=O)c(C(=O)NC2CC3CCC(C2)N3C[C@@H](O)CN(C)S(C)(=O)=O)cc2ccccc21` (some centres not stated), the activation in assay [1] was -10.5%. Moreover, the Potency entry in assay [2], in assay [3] and in assay [4] was “inactive” in each case.

Turning to `CN1CCC(Nc2nc(Nc3ccc(Oc4ccccc4)cc3)c3c(=O)[nH]cc(Br)c3n2)CC1`, the Potency in assay [1] is 10.7 µM (active). In addition, the Potency result in assay [2], in assay [3] and in assay [4] was “inactive” each time.
